Data as given in PubChem BioAssay (NCI).
Compounds without any hit were thinned out: in the full panel of roughly 83,000, 20% have a hit.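 Cell lines were cultured in 96-well plates, exposed to a single compound concentration, and assessed for percent growth 48 hours later.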 Unmarked numbers belong to inactive results. The source made the active and inactive calls. How the source made its calls: active means growth percent below 10; inactive means the rest.

Assays:
Assay in all cases: NCI-60 one-dose screen, 48 h (100 = growth as untreated, 0 = no growth, -100 = all killed)
Conditions in all cases: 10 µM unless noted
HCT-15 colon = tested on: HCT-15 colon
HT29 colon = tested on: HT29 colon
SNB-75 CNS = tested on: SNB-75 CNS
SNB-19 CNS = tested on: SNB-19 CNS
U251 CNS = tested on: U251 CNS
SK-MEL-5 melanoma = tested on: SK-MEL-5 melanoma
UACC-62 melanoma = tested on: UACC-62 melanoma
LOX IMVI melanoma = tested on: LOX IMVI melanoma
SK-MEL-28 melanoma = tested on: SK-MEL-28 melanoma
SK-MEL-2 melanoma = tested on: SK-MEL-2 melanoma
EKVX NSCLC = tested on: EKVX NSCLC
SN12C renal = tested on: SN12C renal
UO-31 renal = tested on: UO-31 renal
TK-10 renal = tested on: TK-10 renal
ACHN renal = tested on: ACHN renal
CAKI-1 renal = tested on: CAKI-1 renal
A498 renal = tested on: A498 renal
CCRF-CEM leukemia = tested on: CCRF-CEM leukemia
MOLT-4 leukemia = tested on: MOLT-4 leukemia
PC-3 prostate = tested on: PC-3 prostate

| Structure (SMILES) | growth (HCT-15 colon) | growth (HT29 colon) | growth (SNB-75 CNS) | growth (SNB-19 CNS) | growth (U251 CNS) | growth (SK-MEL-5 melanoma) | growth (UACC-62 melanoma) | growth (LOX IMVI melanoma) | growth (SK-MEL-28 melanoma) | growth (SK-MEL-2 melanoma) | growth (EKVX NSCLC) | growth (SN12C renal) | growth (UO-31 renal) | growth (TK-10 renal) | growth (ACHN renal) | growth (CAKI-1 renal) | growth (A498 renal) | growth (CCRF-CEM leukemia) | growth (MOLT-4 leukemia) | growth (PC-3 prostate) |
| --- | --- | --- | --- | --- | --- | --- | --- | --- | --- | --- | --- | --- | --- | --- | --- | --- | --- | --- | --- | --- |
| N#C/C(=C\c1ccc(Br)cc1)n1nnc2c(F)cccc21 | 1.57% (active) | -0.198% (active) | 18.8% | 15% | -19.5% (active) | -12.1% (active) | -37.5% (active) | -69.1% (active) | -3.74% (active) | 28.4% | 30.6% | -1.81% (active) | -65.9% (active) | 2.41% (active) | -50.8% (active) | -4.93% (active) | -21.9% (active) | 2.97% (active) | 9.87% (active) |  |
| CN1CCN(Cc2ccc(NC(=O)c3cccc(C#Cc4c(N)ncc5ccc(F)cc45)c3)cc2C(F)(F)F)CC1 | -77.9% (active) | -56.1% (active) | -92.4% (active) | -85.9% (active) | -67.9% (active) | -83.1% (active) |  | -97.9% (active) | -90.2% (active) | -49.9% (active) | -19.6% (active) | 5.02% (active) | -69.5% (active) | -70.9% (active) | -93.5% (active) | -98.5% (active) | -78.9% (active) | -23.1% (active) | -61.4% (active) | -19.2% (active) |
| COc1cc(OC)cc(-c2ccc(-c3ccc(C(=N)N)cn3)s2)c1 | 41.7% | 37.2% | 94.6% | 92.1% | 5.78% (active) | 80.5% | 98.2% | 14% | 109% | 104% | 95.6% | 79.2% | 94.2% | 113% | 75% | 69.8% | 102% | 8.54% (active) | 49.3% |  |
| Brc1ccc(/C=C(/C2=NCCN2)n2ccc3ccccc32)cc1 | 73.7% | 65.1% | 33% | 85.1% | 65.6% | 73.4% | 75.8% | 50.5% | 100% | 90.9% | 79% | 73.8% | 37.2% | 68.1% | 68.7% | 39.7% | 87.4% | 59.6% | 9.21% (active) |  |
| Clc1ccc(CNc2ccc3nc(CCC4CCCCC4)[nH]c3c2)cc1 | 9.61% (active) | 4.9% (active) | 77.2% | 71.1% | 43.8% | 0.653% (active) | 67.4% | 72% | 42% | 85.6% | 75.6% | 59.1% | 29.9% | 83.6% | 76.6% | 50.4% | 45.8% | 41.4% | 39.1% |  |
| COc1ccc(-c2csc(NC(=O)CN3CCN(CCO)CC3)n2)cc1NS(=O)(=O)c1cccc2c(N(C)C)cccc12 | 39.6% | 20.1% | 78.2% | 74.3% | 29.5% | 58.5% | 89% | -57.9% (active) | -2.57% (active) | 86.9% | 80.9% | 89.1% | 61.4% | 109% | 87% | 75.6% | 102% | 54.8% | 65.4% |  |
| C=C1CCC2C3(C)COC(c4ccc(NC(C)=O)cc4)OC3CCC2(C)C1C/C=C1/C(=O)OCC1O (stereo not drawn) | 63.3% | 52.2% | 63.9% | 83.6% | 54.7% | 29% | 81% | 55.4% | 88.6% | 84.4% | 39.6% | 91.6% | 68.3% | 75.3% | 65.8% | 87.7% | 57% | 27.3% | 26.7% |  |
